The campaign covered roughly 63,000 compounds. About 1,100 (1.7%) were called active.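 The calls were made as follows: active = compounds whose percent cytotoxicity in the single-dose primary screen, scaled between solvent and toxic-drug controls, exceeds 50; inactive = the rest.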 What follows is part of a selection rich in actives, with near analogues and random picks from the rest. Entries with a potency or affinity are not part of this list.
assay: viability loss of HPDE-C7K cells – cell-based, fluorescence, HTS, primary screen (AID 431); details: HPDE-C7K KRASV12 cells, Alamar Blue viability, 48 h; at 10 µM; active compounds read high;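 also: 0% = DMSO solvent wells and 100% = doxorubicin-treated wells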

Row | Structure (SMILES) | cytotoxicity
1 | O=C1C(=O)N(CCOCCO)C(c2ccccn2)/C1=C(\O)c1ccccc1 (stereo unspecified) | -29.5% (inactive)
2 | CC(C)CCN1C(=O)c2ccc(C(=O)NCC3CCCO3)cc2C1=O (stereo unspecified) | -6.8% (inactive)
3 | COCCSc1nnc(NC(=O)CSCc2ccccc2)s1 | 16.5% (inactive)
4 | CC1(C)COCN1S(=O)(=O)c1ccc(C(=O)Nc2nnc(-c3ccc(Cl)s3)o2)cc1 | 93.6% (active)
5 | CCCCOc1ccc(S(=O)(=O)Nc2cc(OC)ccc2OC)cc1 | 32.5% (inactive)
6 | N#Cc1nc(-c2ccc(OCc3ccccc3)cc2)oc1NCc1cccnc1 | 12.7% (inactive)
7 | Cn1c(=O)[nH]c(=O)c2c1nc(CN1CCN(c3cccc(Cl)c3)CC1)n2CCCc1ccccc1 | 6% (inactive)
8 | CN1C(=O)/C(=C2/C=CC=CN2C)OC1=S | -24.5% (inactive)
9 | COc1cc(C)c(CNc2ccc(OC)c(OC)c2)cc1C | 21.6% (inactive)
10 | N#CCCN(CCC#N)C(=O)c1ccc2c(c1)OCO2 | -3.2% (inactive)
11 | CCn1c(SCC(=O)Nc2oc(-c3ccccc3)c(-c3ccccc3)c2C#N)nnc1-c1ccco1 | 29.1% (inactive)
12 | CSc1nc(N)nc(SCC(=O)C23CC4CC(CC(C4)C2)C3)c1C#N | 76.6% (active)
13 | NC(=O)c1c(NC(=O)Cc2cccs2)sc2c1CCC2 | -2.4% (inactive)
14 | C=CCN1C(c2ccccc2)=CS/C1=C(\C#N)c1nnc2n1CCCCC2 | -0.6% (inactive)
15 | CCCCn1c(C(C)NC(=O)CCC)nc2ccccc21 (stereo unspecified) | 2.5% (inactive)
16 | CCNS(=O)(=O)c1ccc(OCCNS(C)(=O)=O)cc1 | -2.5% (inactive)
17 | COc1cc(OC)cc(-c2nnc(Nc3nc4c(F)cccc4s3)o2)c1 | 5.5% (inactive)
18 | CN1CCN(C2=C(Cl)C(=O)N(C3CCCCC3)C2=O)CC1 | 3% (inactive)
19 | CCSc1nnc(NC(=O)C(C)(C(F)(F)F)C(F)(F)F)s1 | -1.2% (inactive)
20 | CCOC(=O)c1c(-c2cccs2)csc1NC(=O)CN1CC(C)OC(C)C1 (stereo unspecified) | 60.6% (active)
21 | CCn1c(SCC(=O)Nc2ccc3c(c2)OCCO3)nnc1-c1ccco1 | 5.8% (inactive)
22 | Cc1ccc(CNC(=O)c2cc3c(=O)n4ccccc4nc3n(Cc3ccco3)c2=N)cc1 | 98.3% (active)
23 | Cc1cc(C(=O)OCC(=O)c2c(N)n(C)c(=O)n(C)c2=O)c(C)n1-c1ccccc1 | 1.3% (inactive)
24 | CC1=C(C(=O)N2CCOCC2)C(c2ccsc2)C2=C(CCCC2=O)N1 (stereo unspecified) | 4.5% (inactive)
25 | Nc1c(S(=O)(=O)c2cccc(Cl)c2)c2nc3ccccc3nc2n1/N=C/c1ccc(O)c(O)c1 | 126% (active)
26 | Cc1cc(-c2nn3c(-c4ccccc4)nnc3s2)c2ccccc2n1 | -2.8% (inactive)

Row | Structure (SMILES) | cytotoxicity
27 | CCSc1ccccc1C(=O)Nc1cc(C)on1 | -0.6% (inactive)
28 | CCCc1cc(-c2[nH]ncc2-c2ccc(C(=O)OCC)o2)c(O)cc1O | 30.9% (inactive)
29 | Cc1ccc(NC(=O)c2cc(NC(=O)c3ccco3)ccc2N2CCCCC2)cc1 | 19.3% (inactive)
30 | Cc1ccc2cc(CN(Cc3ccc(F)cc3)Cc3nnnn3C3CCCC3)c(=O)[nH]c2c1 | 31.6% (inactive)
31 | COc1cccc(N2CCN(C(=O)CCn3c(=S)[nH]c4cc5c(cc4c3=O)OCO5)CC2)c1 | -4.3% (inactive)
32 | O=C(O)CCN1Cc2ccccc2C1=O | -5.5% (inactive)
33 | Clc1ccc2[nH]c3c(NCC4CCCO4)ncnc3c2c1 (stereo unspecified) | 57.6% (active)
34 | CCC(=O)c1ccccc1OCCCN1C(=O)NC(C)(C)C1=O | 21% (inactive)
35 | CN(c1ccc(O)cc1)c1nc(-c2ccccc2)cs1 | 4.5% (inactive)
36 | CCCCn1c(-c2cc(Cl)ccc2OC)n[nH]c1=S | -11.5% (inactive)
37 | OC(Cn1cncn1)c1ccc(Cl)cc1Cl (stereo unspecified) | 1.1% (inactive)
38 | CCOC(=O)C1=C(CS(=O)(=O)c2ccccc2)NC(=O)NC1c1ccccc1OCC (stereo unspecified) | -3.7% (inactive)
39 | c1ccc(-n2c(-c3ccco3)nnc2N2CCOCC2)cc1 | -4.7% (inactive)
40 | CCOC(=O)CSC1=C(C#N)C(c2ccc(Cl)cc2)CC(=O)N1 (stereo unspecified) | -10.7% (inactive)
41 | CCOC(=O)c1sc(NC(=O)CSc2nc3c(cc2C#N)CCC3)c(C#N)c1C | -0.1% (inactive)
42 | CC1CCc2nc(NC(=O)Cc3cccs3)sc2C1 (stereo unspecified) | -16% (inactive)
43 | O=C(O)CCC(=O)Nc1ccc(C(=O)OC2CCCCC2)cc1 | -16.9% (inactive)
44 | O=C(CSc1nnnn1-c1ccccc1)CSc1nnnn1-c1ccccc1 | 3% (inactive)
45 | O=C(Nc1ccccc1Cl)c1cnccn1 | -6.1% (inactive)
46 | Cn1c(=O)c2c(SCc3cccnc3)nc(C3CC3)nc2n(C)c1=O | -15.9% (inactive)
47 | C1CCN(c2nc(N3CCCCC3)nc(N3CCNCC3)n2)CC1 | 11.6% (inactive)
48 | COc1cccc(Oc2cn[nH]c2-c2ccc(OC)cc2O)c1 | 80.7% (active)
49 | C=CCn1c(NC(=O)c2ccccc2Cl)c(C#N)c2nc3ccccc3nc21 | 7.7% (inactive)
50 | O=C(NCc1ccccc1)N1CCN(c2ccc(Cl)c(Cl)c2)CC1 | -1.9% (inactive)
51 | O=C(NCc1ccco1)C1CCN(c2nnc(-n3cccc3)s2)CC1 | -3.4% (inactive)
52 | Cc1cccc(S(=O)(=O)c2c(N)n(/N=C/c3ccco3)c3nc4ccccc4nc23)c1 | 17.6% (inactive)

Row | Structure (SMILES) | cytotoxicity
53 | O=C(/C=N\O)NCCCNCc1ccccc1 | 11% (inactive)
54 | CN(C)c1ccc(C2CC(=O)NC3=C2C(=O)CC(C)(C)C3)cc1 (stereo unspecified) | -6.4% (inactive)
55 | COc1ccc(NS(=O)(=O)c2ccc(Oc3ncccn3)cc2)cc1 | 18.2% (inactive)
56 | COC(=O)CC1Oc2ccccc2N(Cc2ccc(C)cc2)C1=O (stereo unspecified) | 1.3% (inactive)
57 | CCOC(=O)C1CCCN(c2nc3ccccc3nc2C(C#N)C(=O)OC(C)COC)C1 (stereo unspecified) | 31.8% (inactive)
58 | Cc1nn(-c2ccccc2)c2nc(N)c(C#N)c(-c3ccc(F)cc3)c12 | 10.8% (inactive)
59 | COc1ccc(NC(=O)c2cc(-c3cc(C)cc(C)c3O)n[nH]2)cc1Cl | 70.7% (active)
60 | CCOc1cccc(-n2nnnc2-c2ccc(OC)cc2)c1 | 52.1% (active)
61 | Cc1cc(NC(=O)CSc2nnc3c(C)cc4c(C)ccc(C)c4n23)no1 | 70.6% (active)
62 | Cc1cc(C(=O)Oc2ccccc2C(=O)O)c(C)o1 | -8% (inactive)
63 | COc1ccc(OC)c(NC(=O)CC(NCCC2=CCCCC2)C(=O)O)c1 (stereo unspecified) | -16.9% (inactive)
64 | Nc1c(NCCCN2CCOCC2)c2ccccc2oc1=O | 6.2% (inactive)
65 | CCCCNc1cc(C)nc(NCc2ccccc2)n1 | 82.9% (active)
66 | COC(=O)c1cccc(NC(=O)C2COc3ccccc3O2)c1 (stereo unspecified) | -26.2% (inactive)
67 | O=C(Nc1ccc2c(c1)OCCO2)C1CCN(S(=O)(=O)c2cccs2)CC1 | -8.1% (inactive)
68 | O=[n+]1c2c(n([O-])c3cc(F)ccc31)CCCC2 | 0.3% (inactive)
69 | CCN1CCN(c2ncnc3c2cnn3-c2ccc(C)cc2C)CC1 | 11.6% (inactive)
70 | COc1ccc(CCNC(=O)CSc2nnnn2-c2ccccc2OC)cc1OC | 6.4% (inactive)
71 | Cc1ccc2cccc(OCC(=O)NCc3ccco3)c2n1 | -8.8% (inactive)
72 | C=CCc1ccccc1OCC(O)CN1CCN(c2ccc(OC)cc2)CC1 (stereo unspecified) | 9.3% (inactive)
73 | O=C(NCC1CCCO1)c1sc(=S)n2c1[nH]c(=O)c1ccc(C(=O)N3CCCCC3)cc12 (stereo unspecified) | 5.2% (inactive)
74 | NS(=O)(=O)c1ccc(NC(=O)CSC2CCCCC2)cc1 | -3.7% (inactive)
75 | CCOc1ccc(-c2nnn(CC(=O)Nc3cc(OC)ccc3OC)n2)cc1OCC | 70.6% (active)
76 | Cc1nc(SCC#N)c2c3c(sc2n1)CCC3 | -15.5% (inactive)
77 | C=CCn1c(N)c(C(=O)OCCC)c2nc3ccccc3nc21 | 7.1% (inactive)
78 | CS(=O)(=O)N1CCc2cc(-c3csc(NC(=O)Cc4cccs4)n3)ccc21 | 2.8% (inactive)

Row | Structure (SMILES) | cytotoxicity
79 | O=C(Cc1cccs1)Nc1nc(-c2ccccc2)cs1 | -14.2% (inactive)
80 | COc1ccc(S(=O)(=O)N2CCCCC2)cc1C(C)C | -10.6% (inactive)
81 | Cc1nc(NCc2ccco2)c2c3c(sc2n1)CCC3 | 52% (active)
82 | CCOc1ccc(C(=O)Nc2ccc3c(c2)OCO3)cc1OCC | -16.6% (inactive)
83 | CCOC(=O)c1c(C)[nH]c(C)c1-c1ccccc1OC | -2.6% (inactive)
84 | CCOc1nc(-c2ccccc2)ccc1-c1noc(-c2ccc(OC)c(OC)c2)n1 | 20.5% (inactive)
85 | CCOC(=O)c1[nH]c(C)c(C(=O)N2CCc3ccccc32)c1C | 57.6% (active)
86 | O=S(=O)(Nc1cccc(-c2nc3cccnc3s2)c1)c1ccc2c(c1)OCCO2 | 50.4% (active)
87 | Cc1cc(N2CCN(c3cccc(C(F)(F)F)c3)CC2)n2ncnc2n1 | -14.7% (inactive)
88 | O=C(Nc1nc2c(s1)CCCC2)c1cc2n(n1)C(C(F)(F)F)CC(C1CC1)N2 (stereo unspecified) | 52.5% (active)
89 | COc1cc(NS(=O)(=O)c2ccc(OC)c(C)c2C)c(OC)cc1Cl | 64.1% (active)
90 | CC1Cc2ccccc2N1C(=O)CN1C(=O)NC(C)(c2ccc3c(c2)OCCO3)C1=O (stereo unspecified) | 1.8% (inactive)
91 | CCOC(=O)c1ccc(N2CC(O)=C(c3nc4ccccc4c(=O)[nH]3)C2=N)cc1 | 51.4% (active)
92 | CC1CC(C)CN(C(=O)CCCn2c(=S)[nH]c3ccccc3c2=O)C1 (stereo unspecified) | -3.1% (inactive)
93 | CCOC(=O)c1c(C)oc2c1c(C(c1cccnc1)N1CCN(C)CC1)c(O)c1ccccc12 (stereo unspecified) | 125% (active)
94 | Cc1cccc(OCC(O)Cn2c(NCCCOC(C)C)nc3c2c(=O)[nH]c(=O)n3C)c1 (stereo unspecified) | -8% (inactive)
95 | CC(C)C(CC(=O)N1CCCCC1)C1CCOC(C)(C)C1 (stereo unspecified) | -5.8% (inactive)
96 | Cc1ccc(S(=O)(=O)/C(C#N)=C/c2c(N3CCN(C)CC3)nc3ccccn3c2=O)cc1 | -0.5% (inactive)
97 | O=c1c2ccccc2[nH]c(=S)n1CCN1CCN(Cc2ccccc2)CC1 | 0.6% (inactive)
98 | COc1ccc(CN(Cc2ccccn2)C(=O)CN2C(=O)COc3ccccc32)cc1 | -15.4% (inactive)
99 | COc1cccc(C2=CC(c3ccc(N(C)C)cc3)n3ncnc3N2)c1 (stereo unspecified) | -1.1% (inactive)
100 | CC(=O)OCCOc1nc(N(C)C)nc(N(C)C)n1 | -13.1% (inactive)
101 | Cc1ccc(C2C=C(c3ccccc3OC(F)F)Nc3ncnn32)cc1 (stereo unspecified) | -1.8% (inactive)

Source: PubChem BioAssay AID431 (Sanford-Burnham Center for Chemical Genomics, 2006)
